# This excerpt belongs to a sample that is enriched for the strongest signals.
# B1: his-Lectin-24A (Drosophila melanogaster) (protein)
# chain: MFRLSVLVLNLLLVSHEFSAGTAKIEIQPLPALCNGYCFPTLKPVMEYVAIHQDKWNTCTEILANEARKDQIQLNIQLDALKADVSNIKASQLSKDEKLDRMEREQFAMHESLETINRYLTVKLDRTKLQLEAIKNTMDYMKAQMDGYFSAINGVQCLQPGFEKIGDRYFYIEEDVELNWLDAQAKCRRMGGHLASIKTKQEFDAIVEKLDDSKSYFLGVNENTKTGDFVSAASGKSCLYHEWGPGEPHHNNDQERCVSILRKLMHVGNCTYEKRFICQYGI
# Legend:
# Experiment in all cases: glycan array binding signal (z-score within array); higher = stronger binding
# Settings in all cases: glycan notation: IUPAC condensed, linker removed
# [1] = molecular target: Fuc(a1-2)Gal(b1-3)[Fuc(a1-4)]GlcNAc
# Procedure, shortened: (§1)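 Glycan array binding is given as a within-array Z-score, which can be read as non-binding when negative. The arrays, 3228 of them, came from the Consortium for Functional Glycomics database and were retained only where the protein sequence was available. Z-scores were averaged across arrays of the same protein sequence at different concentrations or buffers and across linkers.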
# [2] = molecular target: Fuc(a1-2)Gal(b1-4)GlcNAc(b1-2)[Fuc(a1-2)Gal(b1-4)GlcNAc(b1-4)]Man(a1-3)[Fuc(a1-2)Gal(b1-4)GlcNAc(b1-2)Man(a1-6)]Man(b1-4)GlcNAc(b1-4)GlcNAc
# Procedure, shortened: as §1
# [3] = molecular target: Fuc(a1-2)Gal(b1-4)GlcNAc(b1-3)GalNAc
# Procedure, shortened: as §1
# [4] = molecular target: Fuc(a1-2)Gal(b1-4)GlcNAc(b1-3)[Fuc(a1-3)[Gal(b1-4)]GlcNAc(b1-6)]Gal(b1-4)Glc
# Procedure, shortened: as §1
# [5] = molecular target: Fuc(a1-2)Gal(b1-4)[Fuc(a1-3)]GlcNAc(b1-2)[Fuc(a1-2)Gal(b1-4)[Fuc(a1-3)]GlcNAc(b1-4)]Man(a1-3)[Fuc(a1-2)Gal(b1-4)[Fuc(a1-3)]GlcNAc(b1-2)Man(a1-6)]Man(b1-4)GlcNAc(b1-4)GlcNAc
# Procedure, shortened: as §1
# [6] = molecular target: Fuc(a1-2)Gal6S(b1-4)Glc
# Procedure, shortened: as §1
# [7] = molecular target: Fuc(a1-2)[Gal(a1-3)]Gal(b1-4)GlcNAc(b1-2)Man(a1-3)[Fuc(a1-2)[Gal(a1-3)]Gal(b1-4)GlcNAc(b1-2)Man(a1-6)]Man(b1-4)GlcNAc(b1-4)GlcNAc
# Procedure, shortened: as §1
# [8] = molecular target: Fuc(a1-2)[Gal(a1-3)]Gal(b1-4)GlcNAc(b1-6)GalNAc
# Procedure, shortened: as §1
# [9] = molecular target: Fuc(a1-3)[Gal(b1-4)]GlcNAc(b1-2)Man(a1-3)[Fuc(a1-3)[Gal(b1-4)]GlcNAc(b1-2)Man(a1-6)]Man(b1-4)GlcNAc(b1-4)[Fuc(a1-6)]GlcNAc
# Procedure, shortened: as §1
# [10] = molecular target: Fuc(a1-3)[Gal3S(b1-4)]Glc
# Procedure, shortened: as §1
# [11] = molecular target: Gal(a1-3)Gal(b1-3)GlcNAc(b1-2)Man(a1-3)[Gal(a1-3)Gal(b1-3)GlcNAc(b1-2)Man(a1-6)]Man(b1-4)GlcNAc(b1-4)GlcNAc
# Procedure, shortened: as §1
# [12] = molecular target: Gal(a1-3)Gal(b1-3)GlcNAc(b1-6)GalNAc
# Procedure, shortened: as §1
# [13] = molecular target: Gal(a1-3)Gal(b1-4)GlcNAc
# Procedure, shortened: as §1
# [14] = molecular target: Gal(b1-3)GlcNAc(b1-2)Man(a1-3)[Gal(b1-3)GlcNAc(b1-2)Man(a1-6)]Man(b1-4)GlcNAc(b1-4)GlcNAc
# Procedure, shortened: as §1
# [15] = molecular target: Gal(b1-3)GlcNAc(b1-3)Gal(b1-4)GlcNAc(b1-3)Gal(b1-4)GlcNAc(b1-2)[Gal(b1-3)GlcNAc(b1-3)Gal(b1-4)GlcNAc(b1-3)Gal(b1-4)GlcNAc(b1-6)]Man(a1-6)[Gal(b1-3)GlcNAc(b1-3)Gal(b1-4)GlcNAc(b1-3)Gal(b1-4)GlcNAc(b1-2)Man(a1-3)]Man(b1-4)GlcNAc(b1-4)[Fuc(a1-6)]GlcNAc
# Procedure, shortened: as §1
# [16] = molecular target: Gal(b1-3)[Fuc(a1-4)]GlcNAc(b1-6)GalNAc
# Procedure, shortened: as §1
# [17] = molecular target: Gal(b1-4)GlcNAc(b1-2)Man(a1-3)Man(b1-4)GlcNAc(b1-4)GlcNAc
# Procedure, shortened: as §1
# [18] = molecular target: Gal(b1-4)GlcNAc(b1-2)Man(a1-6)[Man(a1-3)]Man(b1-4)GlcNAc(b1-4)GlcNAc
# Procedure, shortened: as §1
# [19] = molecular target: Gal(b1-4)GlcNAc(b1-2)[Gal(b1-4)GlcNAc(b1-4)]Man(a1-3)[GlcNAc(b1-4)][Gal(b1-4)GlcNAc(b1-2)Man(a1-6)]Man(b1-4)GlcNAc(b1-4)GlcNAc
# Procedure, shortened: as §1
# [20] = molecular target: Gal(b1-4)GlcNAc(b1-2)[Gal(b1-4)GlcNAc(b1-6)]Man(a1-6)[Gal(b1-4)GlcNAc(b1-2)Man(a1-3)]Man(b1-4)GlcNAc(b1-4)GlcNAc
# Procedure, shortened: as §1
# [21] = molecular target: Gal(b1-4)GlcNAc(b1-3)Gal(b1-4)GlcNAc(b1-3)Gal(b1-4)GlcNAc
# Procedure, shortened: as §1
# [22] = molecular target: Gal(b1-4)GlcNAc(b1-3)Gal(b1-4)GlcNAc(b1-3)Gal(b1-4)GlcNAc(b1-3)Gal(b1-4)GlcNAc(b1-2)Man(a1-3)[Gal(b1-4)GlcNAc(b1-3)Gal(b1-4)GlcNAc(b1-3)Gal(b1-4)GlcNAc(b1-3)Gal(b1-4)GlcNAc(b1-2)Man(a1-6)]Man(b1-4)GlcNAc(b1-4)[Fuc(a1-6)]GlcNAc
# Procedure, shortened: as §1
# [23] = molecular target: Gal(b1-4)GlcNAc(b1-3)Gal(b1-4)GlcNAc(b1-3)Gal(b1-4)GlcNAc(b1-3)Gal(b1-4)GlcNAc(b1-3)Gal(b1-4)GlcNAc(b1-2)Man(a1-3)[Gal(b1-4)GlcNAc(b1-3)Gal(b1-4)GlcNAc(b1-3)Gal(b1-4)GlcNAc(b1-3)Gal(b1-4)GlcNAc(b1-3)Gal(b1-4)GlcNAc(b1-2)Man(a1-6)]Man(b1-4)GlcNAc(b1-4)GlcNAc
# Procedure, shortened: as §1
# [24] = molecular target: Gal(b1-4)GlcNAc(b1-6)[Gal(b1-4)GlcNAc(b1-3)]GalNAc
# Procedure, shortened: as §1
# [25] = molecular target: Gal3S(b1-4)[Fuc(a1-3)]GlcNAc6S
# Procedure, shortened: as §1
# [26] = molecular target: GalNAc3S(b1-4)GlcNAc3S
# Procedure, shortened: as §1
# [27] = molecular target: GalNAc4S6S(b1-4)GlcNAc
# Procedure, shortened: as §1
# [28] = molecular target: Glc(a1-4)Glc
# Procedure, shortened: as §1
# [29] = molecular target: GlcA(b1-3)Gal
# Procedure, shortened: as §1
# [30] = molecular target: GlcNAc(a1-4)Gal(b1-4)GlcNAc(b1-3)Gal(b1-4)Glc
# Procedure, shortened: as §1
# [31] = molecular target: GlcNAc(b1-2)[GlcNAc(b1-4)]Man(a1-3)[GlcNAc(b1-4)][GlcNAc(b1-2)[GlcNAc(b1-6)]Man(a1-6)]Man(b1-4)GlcNAc(b1-4)[Fuc(a1-6)]GlcNAc
# Procedure, shortened: as §1
# [32] = molecular target: GlcNAc(b1-2)[GlcNAc(b1-6)]Man(a1-6)[GlcNAc(b1-2)Man(a1-3)]Man(b1-4)GlcNAc(b1-4)[Fuc(a1-6)]GlcNAc
# Procedure, shortened: as §1
# [33] = molecular target: GlcNAc(b1-3)Gal(b1-4)GlcNAc(b1-3)Gal(b1-4)GlcNAc(b1-3)Gal(b1-4)GlcNAc(b1-3)Gal(b1-4)GlcNAc(b1-2)Man(a1-3)[GlcNAc(b1-3)Gal(b1-4)GlcNAc(b1-3)Gal(b1-4)GlcNAc(b1-3)Gal(b1-4)GlcNAc(b1-3)Gal(b1-4)GlcNAc(b1-2)Man(a1-6)]Man(b1-4)GlcNAc(b1-4)GlcNAc
# Procedure, shortened: as §1
# [34] = molecular target: GlcNAc(b1-6)Gal(b1-4)GlcNAc
# Procedure, shortened: as §1
# [35] = molecular target: Kdn(a2-3)Gal(b1-3)GalNAc
# Procedure, shortened: as §1
# [36] = molecular target: MurNAc(b1-4)GlcNAc
# Procedure, shortened: as §1
# [37] = molecular target: Neu5Ac(a2-3)Gal(b1-3)[GlcNAc(b1-6)]GalNAc
# Procedure, shortened: as §1
# [38] = molecular target: Neu5Ac(a2-3)Gal(b1-4)GlcNAc(b1-2)[Neu5Ac(a2-3)Gal(b1-4)GlcNAc(b1-4)]Man(a1-3)[GlcNAc(b1-4)][Neu5Ac(a2-3)Gal(b1-4)GlcNAc(b1-2)[Neu5Ac(a2-3)Gal(b1-4)GlcNAc(b1-6)]Man(a1-6)]Man(b1-4)GlcNAc(b1-4)GlcNAc
# Procedure, shortened: as §1
# [39] = molecular target: Neu5Ac(a2-3)Gal(b1-4)GlcNAc(b1-2)[Neu5Ac(a2-3)Gal(b1-4)GlcNAc(b1-6)]Man(a1-6)[Neu5Ac(a2-3)Gal(b1-4)GlcNAc(b1-2)Man(a1-3)][GlcNAc(b1-4)]Man(b1-4)GlcNAc(b1-4)GlcNAc
# Procedure, shortened: as §1
# [40] = molecular target: Neu5Ac(a2-6)Gal(b1-4)GlcNAc(b1-2)Man
# Procedure, shortened: as §1
# [41] = molecular target: Neu5Ac(a2-6)Gal(b1-4)GlcNAc(b1-2)Man(a1-3)[GlcNAc(b1-4)][Neu5Ac(a2-6)Gal(b1-4)GlcNAc(b1-2)Man(a1-6)]Man(b1-4)GlcNAc(b1-4)GlcNAc
# Procedure, shortened: as §1
# [42] = molecular target: Neu5Ac(a2-6)Gal(b1-4)GlcNAc(b1-2)Man(a1-3)[Man(a1-6)]Man(b1-4)GlcNAc(b1-4)GlcNAc
# Procedure, shortened: as §1
# [43] = molecular target: Neu5Ac(a2-6)Gal(b1-4)GlcNAc(b1-2)Man(a1-3)[Neu5Ac(a2-6)Gal(b1-4)GlcNAc(b1-2)Man(a1-6)]Man(b1-4)GlcNAc(b1-4)GlcNAc
# Procedure, shortened: as §1
# [44] = molecular target: Neu5Ac(a2-6)Gal(b1-4)GlcNAc(b1-2)Man(a1-6)Man(b1-4)GlcNAc(b1-4)GlcNAc
# Procedure, shortened: as §1
# [45] = molecular target: Neu5Ac(a2-6)Gal(b1-4)GlcNAc(b1-2)Man(a1-6)[Man(a1-3)]Man(b1-4)GlcNAc(b1-4)GlcNAc
# Procedure, shortened: as §1
# [46] = molecular target: Neu5Ac(a2-6)Gal(b1-4)GlcNAc(b1-3)Gal(b1-4)GlcNAc(b1-3)[Neu5Ac(a2-6)Gal(b1-4)GlcNAc(b1-3)Gal(b1-4)GlcNAc(b1-6)]GalNAc
# Procedure, shortened: as §1
# [47] = molecular target: Neu5Ac(a2-8)Neu5Ac(a2-3)Gal(b1-3)GalNAc(b1-4)[Neu5Ac(a2-3)]Gal(b1-4)Glc
# Procedure, shortened: as §1
binder,measurement,setting,value
B1,glycan array binding signal (z-score),[1],-0.536
same,glycan array binding signal (z-score),[2],2.61
same,glycan array binding signal (z-score),[3],-0.522
same,glycan array binding signal (z-score),[4],2.69
same,glycan array binding signal (z-score),[5],-0.328
same,glycan array binding signal (z-score),[6],-0.34
same,glycan array binding signal (z-score),[7],2.02
same,glycan array binding signal (z-score),[8],0.328
same,glycan array binding signal (z-score),[9],0.275
same,glycan array binding signal (z-score),[10],-1.19
same,glycan array binding signal (z-score),[11],2.35
same,glycan array binding signal (z-score),[12],-0.445
same,glycan array binding signal (z-score),[13],0.285
same,glycan array binding signal (z-score),[14],1.74
same,glycan array binding signal (z-score),[15],1.49
same,glycan array binding signal (z-score),[16],2.34
same,glycan array binding signal (z-score),[17],0.019
same,glycan array binding signal (z-score),[18],2.68
same,glycan array binding signal (z-score),[19],-1.25
same,glycan array binding signal (z-score),[20],-0.553
same,glycan array binding signal (z-score),[21],-0.79
same,glycan array binding signal (z-score),[22],3.44
same,glycan array binding signal (z-score),[23],4.07
same,glycan array binding signal (z-score),[24],0.403
same,glycan array binding signal (z-score),[25],0.382
same,glycan array binding signal (z-score),[26],3.3
same,glycan array binding signal (z-score),[27],6.71
same,glycan array binding signal (z-score),[28],-0.592
same,glycan array binding signal (z-score),[29],0.317
same,glycan array binding signal (z-score),[30],2.7
same,glycan array binding signal (z-score),[31],2.05
same,glycan array binding signal (z-score),[32],1.69
same,glycan array binding signal (z-score),[33],0.615
same,glycan array binding signal (z-score),[34],0.608
same,glycan array binding signal (z-score),[35],0.552
same,glycan array binding signal (z-score),[36],-0.281
same,glycan array binding signal (z-score),[37],-0.036
same,glycan array binding signal (z-score),[38],2.26
same,glycan array binding signal (z-score),[39],-0.362
same,glycan array binding signal (z-score),[40],-0.44
same,glycan array binding signal (z-score),[41],-1.2
same,glycan array binding signal (z-score),[42],-0.737
same,glycan array binding signal (z-score),[43],0.078
same,glycan array binding signal (z-score),[44],1.27
same,glycan array binding signal (z-score),[45],1.07
same,glycan array binding signal (z-score),[46],0.118
same,glycan array binding signal (z-score),[47],2.87

# Source: the supplement of paper PMC8728848
